NPC1 promoter act – qHTS Assay for NPC1 Promoter Activators. Huh7 NPC1 promoter luciferase reporter, 24 h. Potency, µM (highest dose often 9.22 µM), inactives show at the highest dose activation, hits mostly activators. hit rate 2.4% among 320,000; also: % of control where 0% means no effect; nearly all actives have a fitted effect of over 60% in size
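NPC1 promoter–luciferase Huh7 cells; 24 h compound; luminescence.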
SMN2 splice up – qHTS Assay for Enhancers of SMN2 Splice Variant Expression; HEK293 SMN2-luciferase splicing reporter, luminescence, 30-36 h; Potency, µM (top dose mostly 46.1 µM), for inactives: at the top dose activity change, positive = activation, hits mostly activators; hit rate 2.8% among 210,000; AID 1458, 2008; also: % of control where 0% means no effect; nearly all actives have a fitted effect of over 55% in size
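HEK293 cells carry an SMN2 […]–luciferase reporter in which exon 7 inclusion puts luciferase in frame. Cells were plated 10-12 h before compound addition, then incubated 30-36 h at 37C. ONE-Glo luminescence was read; sodium butyrate at 4.5 mM final served as control.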
p53 reactivator – qHTS assay for re-activators of p53 using a Luc reporter; AID 504706, 2011; H1299 p53-A138V BP100-luciferase reporter, luminescence, 24 h; hit rate 0.063% among 320,000; Potency, µM (highest dose often 92.2 µM), inactives show top-dose activity change, positive = activation, usual class: activators; also: % of control where 0% means no effect; nearly all actives have a fitted effect of over 45% in size
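H1299 (p53-null), stable ts p53-A138V + BP100-Luc; 1000 cells/well, Opti-MEM/10% FBS; cpd 4 pt, 1:5; 24 h, 37 deg C, 5% CO2; detection reagent 10 min RT; luminescence.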
FLuc modulator – qHTS profiling assay for firefly luciferase inhibitor/activator using purifed enzyme and Km concentrations of substrates (counterscreen for miR-21 project); Potency, µM (highest dose often 57.5 µM), for the others: at the highest dose activity change, negative = inhibition, actives largely listed as inhibitors; Luciferin 4-monooxygenase (Photinus pyralis), P08659; hit rate 6.9% among 360,000; purified FLuc, Km substrates, luminescence inhibition;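 also: plate controls were vehicle for no effect and reference inhibitor for full effect; nearly all actives have a fitted effect of over 55% in size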
Target sequence (P08659 whole entry, looked up): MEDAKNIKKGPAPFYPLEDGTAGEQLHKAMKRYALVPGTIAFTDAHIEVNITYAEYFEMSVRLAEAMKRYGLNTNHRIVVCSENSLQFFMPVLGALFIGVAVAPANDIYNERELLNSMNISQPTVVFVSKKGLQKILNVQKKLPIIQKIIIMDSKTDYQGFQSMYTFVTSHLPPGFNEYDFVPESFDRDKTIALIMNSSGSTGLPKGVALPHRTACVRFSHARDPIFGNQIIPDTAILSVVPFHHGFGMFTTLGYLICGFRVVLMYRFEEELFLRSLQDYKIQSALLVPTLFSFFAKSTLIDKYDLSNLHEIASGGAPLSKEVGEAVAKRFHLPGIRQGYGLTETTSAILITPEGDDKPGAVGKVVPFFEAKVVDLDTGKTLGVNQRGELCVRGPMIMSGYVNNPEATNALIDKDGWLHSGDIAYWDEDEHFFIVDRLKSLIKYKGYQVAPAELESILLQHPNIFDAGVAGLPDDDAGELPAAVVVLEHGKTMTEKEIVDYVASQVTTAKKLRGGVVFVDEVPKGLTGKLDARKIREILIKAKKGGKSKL
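Biochemical qHTS of compounds, final roughly 60 µM downward over six points, against 10 nM purified firefly luciferase using Km concentrations of substrates (10 uM D-luciferin, 10 uM ATP) in Tris acetate pH 7.5 buffer; luminescence output.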
Rab9 prom act – qHTS Assay for Rab9 Promoter Activators. hit rate 2.8% among 320,000. Potency, µM (titrated, usually from 9.22 µM), for inactives: at the top dose activation, negative = inhibition, most hits filed as activators. AID 485297, 2010. Huh7 Rab9 promoter-luciferase reporter, luminescence, 24 h; also: % of control where 0% means no effect; nearly all actives have a fitted effect of over 60% in size
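Huh7 cells stably carrying Rab9 promoter–luciferase reporter, plated 1500 cells/well, compound added after 2 h and incubated 24 h at 37 °C; luciferase luminescence then read after 10 min with detection reagent.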
ELG1 genotox – qHTS screen for small molecules that induce genotoxicity in human embryonic kidney (HEK293T) cells expressing luciferase-tagged ELG1 | HEK293T ELG1-luciferase reporter, luminescence, 16 h | Potency, µM (top dose mostly 46 µM), for the others: at the top dose activity change, positive = activation, most hits filed as activators | hit rate 1.3% among 330,000 | AID 504466, 2011; also: % of control where 0% means no effect; nearly all actives have a fitted effect of over 60% in size
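Reporter readout depends on ELG1 protein level, which increases with genetic stress. After 16 hr compound exposure at 37 °C, luciferase activity was quantified using ONE-Glo.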
Numbers without * were called inactive; ? = inconclusive; . = no result given; [ ] = dose if it differs, or a comment. A selection: hits, their analogues and other compounds. The true share with any hit is near 7.4%. Calls follow the shape of the dose curve; as a rule, active = well fitted curve in the direction sought with a large enough effect; inconclusive = small, poorly fitted or top-dose-only effect, or another doubt; inactive = no such curve, though single readings can be large; an effect the other way counts as inactive or inconclusive. Potency is read from the fitted curve at half-maximal effect.

SMILES	NPC1 promoter act	SMN2 splice up	p53 reactivator	FLuc modulator	Rab9 prom act	ELG1 genotox
Cc1ccc(C(=O)CSc2nnnn2C(C)C)c(C)c1	2.8µM*	0.79µM*	-15%	0.67µM*	2.8µM*	?
Cc1ccc(-c2cc(NC(=O)c3cccc(C)c3)on2)cc1	.	?	.	-14%	.	.
COc1ccc(C(=O)Oc2ccc(C(C)=O)cc2)c(OC)c1	-1%	7%	?	12µM*	3%	9%
O=C/C(=C\Nc1ccccn1)c1nc2ccccc2o1	13%	25%	26%	13µM*	5%	1%
CCc1ccccc1NC(=O)CNC(=O)c1n[nH]c(=O)c2ccccc12	-6%	.	-5%	3%	-3%	0%
CCc1ccc(CN(C(=O)c2nc(SC)ncc2Cl)C2CCS(=O)(=O)C2)cc1 (centres undefined)	.	-2%	.	-6%	.	.
CC1CCCN(c2ccc(C(=O)NCC3CCCO3)cn2)C1 (centres undefined)	?	13µM*	?	?	?	16%
Cc1cc(C(=O)N/N=C\c2cc(C(C)(C)C)ccc2O)n[nH]1	-31%	.	?	24µM*	-29%	?
c1ccc2c(c1)Nc1nccnc1S2	10%	?	?	24µM*	20%	?
CCOC(=O)C1CCN(C(=O)CSCc2nc(-c3ccc(OCC)cc3)oc2C)CC1	-3%	-79%	-12%	?	-11%	21µM*
Cc1cc(/C=C2\SC(=O)N(C)C2=O)c(C)n1-c1ccc(S(N)(=O)=O)cc1	10%	.	3%	-18%	16%	0%
COc1ccc(NC(=O)c2cc3ccccc3[nH]2)cc1	3.2µM*	.	?	?	2µM*	?
Cc1ccc(NC(=O)c2cc3ccccc3o2)nc1	4µM*	.	1%	1.9µM*	3.2µM*	0.73µM*
O=C(CC1S/C(=N/N=C/C=C/c2ccccc2)NC1=O)Nc1ccc(C(=O)O)cc1 (centres undefined)	-4%	-6%	-1%	13µM*	-3%	-11%
O=C(Cc1ccc(Cl)cc1)Nc1ccc(-c2cc3ccccc3oc2=O)c(Cl)c1	-26%	-20%	?	-19%	-19%	-2%
CC(C1CC2CCC1C2)N1CC(O)=C(c2nc3ccccc3[nH]2)C1=N (centres undefined)	1%	.	1%	-5%	2%	-9%
Cc1cc(-c2nnc(SCc3ccccn3)o2)no1	26%	5%	?	-12%	28%	11%
O=C(NCCc1ccc(Cl)cc1)c1ccc2nccnc2c1	2.2µM*	.	-3%	11µM*	4µM*	16%
O=C(Nn1cnc2ccccc2c1=O)c1ccc(Br)cc1	15%	.	26%	?	-5%[1.84 µM]	15%
CCCC1=NN(c2ccc([N+](=O)[O-])cc2)C(=O)/C1=C/N(C)C	18%	28%	?	11µM*	1%	13%
O=C(NN1C(=O)/C(=C/c2ccc(O)c(O)c2)SC1=S)c1ccccc1	-17%	.	-31%	?	0%	-6%
Cc1ccc(F)cc1NC(=O)CCc1c(C)nn(-c2ccc(N3CCOCC3)nn2)c1C	.	.	.	-15%	.	.
O=C(Nc1nc(-c2cccs2)cs1)C1=COCCO1	?	13µM*	?	12µM*	?	?
Cc1ccsc1/C=C1/C(=O)NN(c2ccccc2)C1=O	?	-4%	-4%	9.5µM*	-4%	-7%
COC(=O)Cc1c(C)c2ccc(OCC(C)=O)c(C)c2oc1=O	?	13µM*	?	?	?	9.2µM*
CC(C)(C)c1ccc(CNc2ccc([N+](=O)[O-])cn2)cc1	26%	?	?	12µM*	?	?
